“And” between values parts separate entries of the source, which are not always exact repeats. Equal values may be shown once. Compounds without any hit were thinned out: in the full panel of roughly 83,000, 20% have a hit.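 Cell lines were cultured in 96-well plates, exposed to a single compound concentration, and assessed for percent growth 48 hours later.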 The source made the active and inactive calls. Rule for the calls: active = growth percent below 10; inactive = the rest.
What was measured:
Experiment in all cases: NCI-60 one-dose screen, 48 h (100 = growth as untreated, 0 = no growth, -100 = all killed)
NCI-H23 lung = test system: NCI-H23 lung
NCI-H226 lung = test system: NCI-H226 lung
NCI-H322M lung = test system: NCI-H322M lung
HOP-62 NSCLC = test system: HOP-62 NSCLC
NCI-H460 lung = test system: NCI-H460 lung
HOP-92 NSCLC = test system: HOP-92 NSCLC
NCI-H522 lung = test system: NCI-H522 lung
A549/ATCC NSCLC = test system: A549/ATCC NSCLC
786-0 renal = test system: 786-0 renal
COLO 205 colon = test system: COLO 205 colon

Measured: growth

COc1ccc(Cl)cc1C(=O)NCCc1ccc(S(=O)(=O)NC(=O)NC2CCCCC2)cc1
inactive: NCI-H23 lung; 10 µM 103% and 104% | NCI-H23 lung; 100 µM 81.8% | NCI-H226 lung; 10 µM 101% and 97.4% | NCI-H226 lung; 100 µM 62.4% | NCI-H322M lung; 10 µM 96.2% | NCI-H322M lung; 100 µM 88.5% | HOP-62 NSCLC; 10 µM 88.3% | HOP-62 NSCLC; 100 µM 69.1% | NCI-H460 lung; 10 µM 103% and 114% | NCI-H460 lung; 100 µM 72.2% | HOP-92 NSCLC; 10 µM 74% and 95.5% | HOP-92 NSCLC; 100 µM 63.6% | NCI-H522 lung; 10 µM 97% | NCI-H522 lung; 100 µM 54.1% | A549/ATCC NSCLC; 10 µM 99.8% and 103% | A549/ATCC NSCLC; 100 µM 57.9% | 786-0 renal; 10 µM 107% and 98.6% | 786-0 renal; 100 µM 75.5% | COLO 205 colon; 10 µM unless noted 117% and 112%

O=C1CCN(Cc2ccccc2)C(=S)N1
inactive: NCI-H23 lung; 10 µM unless noted 117% and 100% | NCI-H226 lung; 10 µM unless noted 110% and 105% | NCI-H322M lung; 10 µM unless noted 92.1% and 93% | HOP-62 NSCLC; 10 µM unless noted 101% and 103% | NCI-H460 lung; 10 µM unless noted 113% and 105% | HOP-92 NSCLC; 10 µM unless noted 70.4% and 92.4% | NCI-H522 lung; 10 µM unless noted 114% and 95.1% | A549/ATCC NSCLC; 10 µM unless noted 107% and 105% | 786-0 renal; 10 µM unless noted 108% and 109% | COLO 205 colon; 10 µM unless noted 111% and 108%

CCOC(=O)Nc1nc2ccccc2[nH]1
inactive: NCI-H23 lung; 10 µM unless noted 102% and 56.7% | NCI-H226 lung; 10 µM unless noted 104% and 71.9% | NCI-H322M lung; 10 µM unless noted 107% and 72.2% | HOP-62 NSCLC; 10 µM unless noted 106% and 53.4% | NCI-H460 lung; 10 µM unless noted 106% and 22.4% | HOP-92 NSCLC; 10 µM unless noted 104% and 62.5% | NCI-H522 lung; 10 µM unless noted 95.6% and 46.8% | A549/ATCC NSCLC; 10 µM unless noted 102% and 55.4% | 786-0 renal; 10 µM unless noted 98.5% and 39% | COLO 205 colon; 10 µM unless noted 119% and 37.7%

CCC(C)C1(C2CCCC2)NC(=O)NC1=O (centres undefined)
inactive: NCI-H23 lung; 10 µM unless noted 103% and 101% | NCI-H226 lung; 10 µM unless noted 113% and 108% | NCI-H322M lung; 10 µM unless noted 99.1% and 115% | HOP-62 NSCLC; 10 µM unless noted 98.6% and 102% | NCI-H460 lung; 10 µM unless noted 117% and 107% | HOP-92 NSCLC; 10 µM unless noted 92.1% | NCI-H522 lung; 10 µM unless noted 77.2% and 105% | A549/ATCC NSCLC; 10 µM unless noted 100% and 106% | 786-0 renal; 10 µM unless noted 104% and 108% | COLO 205 colon; 10 µM unless noted 102% and 116%

O=[N+]([O-])c1ccc(/C=N\NC(=S)Nc2ccc(F)cc2)cc1
inactive: NCI-H23 lung; 10 µM unless noted 101% and 88.3% | NCI-H226 lung; 10 µM unless noted 105% and 91.1% | NCI-H322M lung; 10 µM unless noted 86.6% and 97.9% | HOP-62 NSCLC; 10 µM unless noted 105% and 94.6% | NCI-H460 lung; 10 µM unless noted 95.3% and 87% | HOP-92 NSCLC; 10 µM unless noted 107% and 75.7% | NCI-H522 lung; 10 µM unless noted 95% and 104% | A549/ATCC NSCLC; 10 µM unless noted 82.1% and 90.9% | 786-0 renal; 10 µM unless noted 105% and 98.5% | COLO 205 colon; 10 µM unless noted 104% and 103%

CC(C)(C)c1cc(NC(=O)Cc2ccc(-c3cnc4cc(-c5cnn(CCN6CCOCC6)c5)ccc4n3)cc2)no1
inactive: NCI-H23 lung; 10 µM 26.4% | NCI-H23 lung; 30 µM 27.3% | NCI-H226 lung; 10 µM 10% | NCI-H226 lung; 30 µM 13.7% | NCI-H322M lung; 10 µM 24.9% | NCI-H322M lung; 30 µM 26.1% | HOP-62 NSCLC; 10 µM 17.1% | HOP-62 NSCLC; 30 µM 34.4% | NCI-H460 lung; 10 µM 11% | NCI-H460 lung; 30 µM 13% | NCI-H522 lung; 10 µM 20% | NCI-H522 lung; 30 µM 27% | A549/ATCC NSCLC; 10 µM 24.3% | A549/ATCC NSCLC; 30 µM 20.8% | 786-0 renal; 10 µM 18% | 786-0 renal; 30 µM 21.7% | COLO 205 colon; 30 µM 20.5%
active: HOP-92 NSCLC; 10 µM -3.35% | HOP-92 NSCLC; 30 µM -10.6% | COLO 205 colon; 10 µM 9.61%

CC(C)(O)Cn1cc(-c2ccc3nc(OC4CC4)ccc3c2)c2c(N)ncnc21
inactive: NCI-H23 lung; 10 µM unless noted 70.1% and 42% | NCI-H226 lung; 10 µM unless noted 56.5% and 26.5% | NCI-H322M lung; 10 µM unless noted 96.7% and 73.5% | HOP-62 NSCLC; 10 µM unless noted 73.8% and 39.8% | NCI-H460 lung; 10 µM unless noted 88.5% and 27.6% | HOP-92 NSCLC; 10 µM unless noted 48% and 32.8% | NCI-H522 lung; 10 µM unless noted 67.1% and 36.8% | A549/ATCC NSCLC; 10 µM unless noted 75.3% and 51.3% | 786-0 renal; 10 µM unless noted 89.1% and 60.2% | COLO 205 colon; 10 µM unless noted 91.3% and 58.7%

— PubChem BioAssay (NCI)
